Article PMC4552634, “A New Set of Chemical Starting Points with Plasmodium falciparum Transmission-Blocking Potential for Antimalarial Drug Discovery” (PLoS ONE, 2015)
In all, about 13,000 compounds went through this assay and about 3,200 (25%) showed an effect of 50% or more. The list shows a part of the results.

system: P. falciparum stage V gametocytes; set-up: BacTiter-Glo ATP luminescence viability of purified stage V gametocytes in 384-well plates, per cent inhibition versus DMSO; settings: 48 h, 5 µM; inhibitor

First: CC(C)(C)c1ccc(NC(=O)c2cccc(CN3CCN(Cc4cccc(O)c4)CC3)c2)cc1 [TCMDC-136604]
Second: CCCc1ccc(NC(=O)c2cccc(CN3CCCN(Cc4cccc(O)c4)CC3)c2)cc1 [TCMDC-135978]
The “% Inhibition” value of the first is lower: -36.18% for the first, 12.81% for the second.

Going from `COc1ccc(CNC(=O)NC2CCN(c3ccnc(Nc4cc(OC)c(OC)c(OC)c4)n3)C2)cc1` (centres unmarked) [TCMDC-133619] to `COc1cc(Nc2nccc(N3CCC(NC(=O)Nc4ccc5c(c4)OCO5)C3)n2)cc(OC)c1OC` (centres unmarked) [TCMDC-133629], the “% Inhibition” value falls from -40.46% to -90.76%.

First: Cc1cccc(CN2CCCN(Cc3ccc(C(=O)Nc4ccc(C(C)(C)C)cc4)cc3)CC2)c1 [TCMDC-136434]
Second: CCCN1CCN(Cc2ccc(C(=O)Nc3ccc(Cl)cc3)cc2)CC1 [TCMDC-136387]
The “% Inhibition” value of the first is lower: -28% for the first, 3.347% for the second.

Going from `CN(c1ccc(NC(=O)Nc2cc(C(F)(F)F)ccc2F)cc1)c1ccnc(NCCN2CCCC2)n1` [TCMDC-141635] to `CN(c1ccc(NC(=O)Nc2cc(C(F)(F)F)ccc2F)cc1)c1ccnc(NCCN2CCOCC2)n1` [TCMDC-141590], the “% Inhibition” value falls from 83.6% to 51.14%.

Going from `Cn1nc(-c2ccc(NC(=O)Nc3ccc4ccccc4c3)c(F)c2)c2cnc(NCCN3CCOCC3)nc21` [TCMDC-141561] to `Cc1ccc(CN2CCN(c3cc4c(cc3Cl)CCN4C(=O)Cc3ccc(Cl)c(NC(=O)Nc4cccc(C#N)c4)c3)CC2)cc1` [TCMDC-139471], the “% Inhibition” value falls from 17% to 12.97%.

Going from `CCN(CCN(C)C)Cc1ccc(-c2ccc(NS(=O)(=O)c3cccc4cccnc34)cc2)cc1` [TCMDC-136600] to `CCc1ccc(NC(=O)N(CCCn2ccnc2)Cc2csc(-c3ccc(CNCc4ccccc4)cc3)n2)cc1` [TCMDC-141797], the “% Inhibition” value falls from 46.29% to 5.722%.

First: O=C(Nc1cccc(C(F)(F)F)c1)c1ccc(S(=O)(=O)NCC2CCCN2CC2CCCCC2)cc1 (centres unmarked) [TCMDC-133689]
Second: O=C(Nc1cccc(C(F)(F)F)c1)c1ccc(S(=O)(=O)NCC2CCCN(CC3CCCCC3)C2)cc1 (centres unmarked) [TCMDC-132777]
The “% Inhibition” value of the first is lower: -36.87% for the first, 92.44% for the second.

Compared with `O=C(Nc1ccc(C(F)(F)F)cc1)c1cccc(S(=O)(=O)NCC2CCCN(CC3CCCCC3)C2)c1` (centres unmarked) [TCMDC-133673], `O=C(Nc1cccc(C(F)(F)F)c1)c1cccc(S(=O)(=O)NCC2CCCN(CC3CCCCC3)C2)c1` (centres unmarked) [TCMDC-132770] is higher in “% Inhibition” value: -19.66% for the first, 87.2% for the second.

Going from `O=C(Nc1ccc(Cl)cc1)c1ccc(CN2CCCN(CC3CCCCC3)CC2)cc1` [TCMDC-136400] to `O=C(Nc1ccc(Cl)cc1)c1ccc(S(=O)(=O)NCC2CCN(CC3CCCCC3)CC2)cc1` [TCMDC-132808], the “% Inhibition” value rises from -37.54% to 84.19%.

Compared with `CCCN1CCN(c2ccccc2NS(=O)(=O)c2ccc(C(=O)Nc3ccc(Cl)cc3)cc2)CC1` [TCMDC-136350], `CCCN1CCN(c2ccc(NS(=O)(=O)c3ccc(C(=O)Nc4ccc(Cl)cc4)cc3)cc2)CC1` [TCMDC-136351] is higher in “% Inhibition” value: 1.888% for the first, 71.9% for the second.

Going from `O=C(Nc1cccc(C(F)(F)F)c1)c1cccc(S(=O)(=O)NCC2CCCN(Cc3ccccc3)C2)c1` (centres unmarked) [TCMDC-133685] to `O=C(Nc1cccc(C(F)(F)F)c1)c1cccc(S(=O)(=O)NCC2CCN(CC3CCCCC3)CC2)c1` [TCMDC-133684], the “% Inhibition” value falls from -6.422% to -26.22%.

First: O=C(Nc1ccc(C(F)(F)F)cc1)c1ccc(S(=O)(=O)NCC2CCCN(CC3CCCCC3)C2)cc1 (centres unmarked) [TCMDC-133680]
Second: O=C(Nc1cccc(C(F)(F)F)c1)c1ccc(S(=O)(=O)NCC2CCN(CC3CCCCC3)CC2)cc1 [TCMDC-132776]
The “% Inhibition” value of the first is lower: -21.48% for the first, 87.8% for the second.

First: CC(C)c1ccc(NC(=O)c2ccc(C(=O)NCC3CCN(CC4CCCCC4)CC3)cc2)cc1 [TCMDC-136753]
Second: CCCCCN1CCC(CNS(=O)(=O)c2ccc(C(=O)Nc3cccc(C(F)(F)F)c3)cc2)CC1 [TCMDC-132775]
The “% Inhibition” value of the first is higher: 4% for the first, -3.109% for the second.

First: CCNc1cc(C)nc(Nc2ccc(NC(=O)c3ccccc3)cc2)n1 [TCMDC-124988]
Second: CC(=O)Nc1cccc(C(=O)Nc2cccc(-c3ccc(-c4nc5cccc(C)c5[nH]4)s3)c2)c1 [TCMDC-132144]
The “% Inhibition” value of the first is lower: -14.46% for the first, 10.52% for the second.

First: N=C(N)c1ccc(Oc2ccc(C(=N)N)cc2)cc1 [TCMDC-124287]
Second: CCCC(=O)Nc1ccc(OCCCN(Cc2ccccc2C(F)(F)F)c2ccc(C#N)c(C(F)(F)F)c2)cc1 [TCMDC-135466]
The “% Inhibition” value of the first is higher: 24.59% for the first, 20.73% for the second.

Going from `CC(C)[C@H](NC(=O)c1ccc(O)c(-c2cccc(C(F)(F)F)c2)c1)C(=O)NC1CCCc2ccccc21` (some centres unmarked) [TCMDC-140819] to `O=C(c1cc(C(=O)Nc2ccccc2F)c(=O)n(-c2ccccc2F)c1)c1cc(Cl)ccc1O` [TCMDC-123625], the “% Inhibition” value rises from -19.12% to 90.03%.

Going from `CCCCCCc1cnc2nc(N)nc(N)c2c1C` [TCMDC-138065] to `Nc1nc(N)c2c(ccc3nccc32)[nH]1` [TCMDC-124301], the “% Inhibition” value falls from 8.256% to -21.41%.

Compared with `O=C(NC1CCC(N2CCCC(OCc3ccccc3)C2)CC1)c1cc2ccccc2[nH]1` (centres unmarked) [TCMDC-132892], `COc1ccc(O)c(C(=O)c2cc(C(=O)NCCc3ccccc3)c(=O)n(CCc3ccccc3)c2)c1` [TCMDC-125435] is lower in “% Inhibition” value: 14.17% for the first, -12.88% for the second.

Compared with `COc1cc2c(cc1OC)C(C)(C)CN1Cc3c(c(CO)c(OC)c(OC)c3OC)CC21` (centres unmarked) [TCMDC-137250], `COc1ccccc1NC(=O)c1cc(C(=O)c2cc(Cl)ccc2O)cn(-c2ccccc2OC)c1=O` [TCMDC-124338] is higher in “% Inhibition” value: -48.53% for the first, 29.65% for the second.

Going from `COc1ccc2nc(N)nc(C)c2c1` [TCMDC-123907] to `CNC(=O)c1ccccc1Nc1cc(Nc2cc(OC)ccn2)ncc1Cl` [TCMDC-135054], the “% Inhibition” value falls from 15.32% to -20.04%.

Going from `CS(=O)(=O)CCNCc1cccc(-c2cc3c(Nc4ccc(OCc5cccc(F)c5)c(Cl)c4)ncnc3s2)c1` [TCMDC-134654] to `CN(CCS(C)(=O)=O)Cc1ccc(-c2ccc3ncnc(Nc4ccc(OCc5cccc(F)c5)c(Cl)c4)c3c2)o1` [TCMDC-138629], the “% Inhibition” value rises from -64.99% to -22.68%.

Compared with `Cn1cncc1C(=O)Nc1cccc(-c2ccc(-c3nc4cc(F)ccc4[nH]3)s2)c1` [TCMDC-137066], `Cn1cncc1C(=O)Nc1cccc(-c2ccc(-c3nc4ccccc4[nH]3)s2)c1` [TCMDC-137055] is lower in “% Inhibition” value: 61.93% for the first, 40.39% for the second.

First: Cc1cccc2nc(-c3ccc(-c4ccc(NC(=O)c5cncn5C)cc4)s3)[nH]c12 [TCMDC-137067]
Second: Cc1cccc2nc(-c3ccc(-c4cccc(NC(=O)c5cncn5C)c4)s3)[nH]c12 [TCMDC-137068]
The “% Inhibition” value of the first is lower: 9.475% for the first, 78.66% for the second.

First: CC(=O)Nc1cccc(C(=O)Nc2cccc(-c3ccc(-c4nc5cc(F)ccc5[nH]4)s3)c2)c1 [TCMDC-132142]
Second: O=C(Nc1ccc(-c2cccc(-c3nc4ccc(F)cc4[nH]3)c2)cc1)c1cnn2cccnc12 [TCMDC-136864]
The “% Inhibition” value of the first is higher: 5.899% for the first, -12.66% for the second.

Compared with `NC(N)=Nc1nc(-c2cc(NC(=O)C(F)(F)F)cc([N+](=O)[O-])c2)cs1` [TCMDC-137440], `O=C(Nc1cccc(CN2CCN(C(=O)c3cccc(Cl)c3)CC2)c1)c1cccs1` [TCMDC-136326] is higher in “% Inhibition” value: -35.18% for the first, 0.1034% for the second.

Compared with `COc1cccc(CN2Cc3ccccc3OC3(CCN(Cc4c[nH]c5cnccc45)CC3)C2)c1` [TCMDC-133378], `CN1CCCN(Cc2ccc(-c3cccc(NC(=O)c4cccc(Cl)c4)c3)cc2)CC1` [TCMDC-132641] is higher in “% Inhibition” value: 19.44% for the first, 27.52% for the second.

Compared with `O=C(c1cc(C(=O)Nc2ccccc2)c(=O)n(-c2ccccc2)c1)c1cc(Cl)ccc1O` [TCMDC-124511], `O=C(c1cc(C(=O)Nc2ccc(F)cc2)c(=O)n(-c2ccc(F)cc2)c1)c1cc(Cl)ccc1O` [TCMDC-123626] is lower in “% Inhibition” value: 30.05% for the first, 8.881% for the second.

Going from `Cc1ccc(O)c(C(=O)c2cc(C(=O)Nc3ccccc3C)c(=O)n(-c3ccccc3C)c2)c1` [TCMDC-123627] to `CCOC(=O)CC[C@@H](NC(=O)c1ccc(NCc2ccc3ccc4nc(C)[nH]c(=O)c4c3c2)cc1F)C(=O)N[C@@H](Cc1c[nH]c2ccccc12)C(=O)OCC` [TCMDC-137320], the “% Inhibition” value falls from 58.98% to 27.07%.

First: C(=NNc1ccnc2ccccc12)c1ccncc1 [TCMDC-142016]
Second: CCCCNCc1ccc(-c2nc(CN(CCCn3ccnc3)C(=O)C3COc4ccccc4O3)cs2)cc1 (centres unmarked) [TCMDC-141702]
The “% Inhibition” value of the first is lower: -6.172% for the first, 64.34% for the second.

Going from `CCCCNCc1ccc(-c2nc(CN(CCCn3ccnc3)C(=O)Nc3ccc(CC)cc3)cs2)cc1` [TCMDC-141639] to `CCCCNCc1ccc(-c2nc(CN(CCCn3ccnc3)C(=O)NC3CC3c3ccccc3)cs2)cc1` (centres unmarked) [TCMDC-141638], the “% Inhibition” value rises from 61.14% to 80.86%.

Going from `CCCN(Cc1nnc(-c2cccs2)o1)C(=O)C1COc2ccccc2O1` (centres unmarked) [TCMDC-125333] to `O=C(C1COc2ccccc2O1)N(CCCn1ccnc1)Cc1csc(-c2ccc(CNCc3ccccc3)cc2)n1` (centres unmarked) [TCMDC-141813], the “% Inhibition” value rises from 18.28% to 25.07%.

Compared with `O=C(Nc1ccc2ccccc2c1)N(CCCn1ccnc1)Cc1csc(-c2ccc(CNCc3ccccc3)cc2)n1` [TCMDC-141798], `CN1CCN(CCCN(Cc2csc(-c3ccc(CNCc4ccccc4)cc3)n2)C(=O)Nc2cccc(Cl)c2)CC1` [TCMDC-141794] is higher in “% Inhibition” value: 15.32% for the first, 15.5% for the second.

With `CCCCNCc1ccc(-c2nc(CN(CCCN3CCN(C)CC3)C(=O)Nc3cccc(Cl)c3)cs2)cc1` [TCMDC-141637] the “% Inhibition” value was 88.1%.
